NS1 function inh – inhibitors of influenza NS1 protein function; Potency, µM (top dose mostly 46.1 µM), inactives show at the highest dose activity, positive = more growth; 270,000 tested, 0.4% active; AID 2326; calls by dose curve; also: actives are rising curves; nearly all actives have a fitted effect of over 50% in size
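A cell-based growth assay was used: compounds that relieve NS1-induced slow growth of budding yeast raise OD600. Assay medium was yeast nitrogen base with ammonium sulphate and -URA supplement, pH 6.0, with 2% galactose.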
Pf growth 48h – P. falciparum growth inhibition at 48 hours (one generation); P. falciparum luciferase growth in erythrocytes, 48 h; Potency, µM (highest dose often 28.7 µM), for the others: top-dose activity change, negative = inhibition, actives largely listed as inhibitors; 310,000 tested, 5.9% active; also: % is scaled to controls: 0 for no effect and ±100 for the full control effect
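In quantitative HTS format, infected erythrocytes bearing luciferase-reporter parasites were treated for a single generation at 37 C. Luminescence after adding detection reagent served as the growth measure.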
SARS PLpro yeast – blocks SARS-CoV papain-like protease in a yeast assay. S. cerevisiae expressing SARS-CoV PLpro, growth rescue. Potency, µM (series often up to 32.9 µM), for the others: at the top dose activity, positive = growth rescue, actives largely listed as activators. 330,000 tested, 0.19% active. AID 485353; calls by dose curve; also: 0% is about no effect; nearly all actives have a fitted effect of over 55% in size
HCV inh – blocks hepatitis C virus; Huh7.5.1 HCVcc-Cre infection, luciferase reporter, 44 h; Potency, µM (doses to about 41.8 µM), inactives show at the top dose activity change, negative = inhibition, most hits filed as inhibitors; 340,000 tested, 3.4% active; AID 651820; also: % is scaled to controls: 0 for no effect and ±100 for the full control effect
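HCVcc-Cre virus at an moi near 0.5 was added right after compound to cells cultured 4 h from seeding (1,000 cells/well). Luciferase activity was determined 44 h later, 15 min after substrate addition at RT.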
Pf growth 96h – P. falciparum growth inhibition at 96 hours; 320,000 tested, 6.9% active; Potency, µM (doses to about 28.7 µM), inactives show top-dose activity change, negative = inhibition, most hits filed as inhibitors; AID 504834; P. falciparum luciferase reporter growth, 96 h; also: % is scaled to controls: 0 for no effect and ±100 for the full control effect
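Compounds incubated with erythrocytes infected by luciferase-expressing P. falciparum (2% hematocrit, 0.05% parasitemia final) for 96 hours, 37 C in 5% CO2. Growth inhibition scored as decreased luciferase luminescence.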
AMA1 RON2 block – inhibitors of Plasmodium falciparum AMA1-RON2 interaction. AlphaScreen AMA1-biotinylated RON2 peptide binding. Potency, µM (titrated, usually from 58.2 µM), for inactives: at the top dose activity change, negative = inhibition, most hits filed as inhibitors. 360,000 tested, 0.2% active;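 also: 0% = vehicle wells and -100% = peptide control; nearly all actives have a fitted effect of over 45% in size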
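AMA1 (3D7) with his tag at 25 nM final met compounds first, then biotinylated RON2 peptide at 25 nM; detection used donor plus acceptor beads, 10 µg/mL apiece, read by AlphaScreen after 30 min at room temperature.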
* hit, by the source's call; ? = inconclusive; · = not tested or not shown; ! = not confirmed by another sample; [ ] = dose if it differs, or a comment. An excerpt weighted towards active compounds, which were near 12% of everything screened. Unless noted, calls follow the shape of the dose curve; as a rule, active = well fitted curve in the direction sought with a large enough effect; inconclusive = small, poorly fitted or top-dose-only effect, or another doubt; inactive = no such curve, though single readings can be large; an effect the other way counts as inactive or inconclusive. Potency is read from the fitted curve at half-maximal effect.

SMILES	NS1 function inh	Pf growth 48h	SARS PLpro yeast	HCV inh	Pf growth 96h	AMA1 RON2 block
CCOC(=O)c1ccc(NC(=O)c2nc[nH]c2C(=O)NCCCCNC(=O)c2[nH]cnc2C(=O)Nc2ccc(C(=O)OCC)cc2)cc1	·	?	0%	0%	1.5µM*	88%
CC1C(=O)N2CCCc3cc(NC(=O)C(=O)NCCCc4ccccc4)cc1c32 (configuration not stated)	·	12µM*	4%	?	?	-26%
CN(C)CCNC(=O)c1ccc(Cl)s1	8%	35%	3%	9%	-18%	18%
Cc1ccc(C(=O)N2CCN(c3ccccc3)CC2)cc1S(=O)(=O)N1CCCC1	-3%	?	1%	?	12%	-15%
CC1(C)CCCC2=C1CC1C(=O)N(N)C(=O)C1C2 (configuration not stated)	0%	38%	1%	11%	-1%	7%
COc1cccc(/C=N/NC(=O)c2c(-c3ccccc3)noc2C)c1O	-65%	5.9µM*	-1%	?	?	82%
CCOc1ccc2nc(SCC(=O)Nc3cc4c(cc3C(C)=O)OCO4)[nH]c2c1	7%	-17%	6%	?	13µM*	-15%
O=C(N/N=C/c1ccc([N+](=O)[O-])o1)c1cc(-c2ccc(-c3ccccc3)cc2)nc2ccccc12	?	?	-5%	-52%	?	-3%
CCN(CC)C(=O)C1=C(C)N(Cc2ccccc2)C(=O)C(CC(=O)NCC2CCCCC2)C1 (configuration not stated)	·	·	·	·	·	12%
O=C(O)C[C@H]1c2ccccc2S(=O)(=O)N1C1CCCC1	·	·	·	20%	·	1%
COC(=O)c1ccc(CN2CCCC(CO)(Cc3ccc(F)cc3F)C2)cc1 (configuration not stated)	12%	2%	-9%	-1%	40%	-11%
COc1ccccc1N1CCN(C(=O)C2CCCN(S(=O)(=O)c3ccc4c(c3)oc(=O)n4C)C2)CC1 (configuration not stated)	-10%	12µM*	-3%	?	53%	-1%
Cc1ccc(-n2c(C)cc(/C=C3\SC(=O)NC3=O)c2C)cc1	-3%	107%	-4%	11%	32%	0%
CC1(C(=O)NS(=O)(=O)C2CC2)CCN(C(=O)COCc2ccccc2)C1 (configuration not stated)	·	·	·	·	·	11%
Clc1ccccc1-c1nc(-c2ccncc2)no1	-13%	136%	-5%	15%	166%	18%
CCOC(=O)[C@H](CCc1ccccc1)N[C@@H](C)C(=O)N1CCC[C@H]1C(=O)O	-8%	-26%	-1%	?	6µM*!	0%
O=C(O)c1cccc(-n2c(O)c(C=C3N=c4ccccc4=N3)sc2=S)c1	9%	12µM*	0%	22%	?	76%
COc1ccc(CCNC(=O)CSc2nnnn2C)cc1OC	-1%	3%	1%	22%	72%	13%
O=S(=O)(c1cccc(Br)c1)N1CCN(C(=S)NCC2CCCO2)CC1 (configuration not stated)	·	?	3%	7%	?	-9%
CCN=C1SCC(=O)N1c1ccc(OC)cc1	9%	11%	-1%	14%	·	-3%
Cc1cc(C)c(S(=O)(=O)Nc2ccc(Cl)cn2)c(C)c1	-3%	10µM*	4%	2%	20%	-3%
Cc1ccc(NC(=O)CN2C(=O)NC(C)(C3CC3)C2=O)cc1S(=O)(=O)N1CCCCC1 (configuration not stated)	·	?	0%	?	?	2%[11.6 µM]
Cc1ccc(S(=O)(=O)NC(CC(C)C)C(=O)N2CCN(C/C=C/c3ccccc3)CC2)cc1 (configuration not stated)	·	8.3µM*	15%	11µM*	?	-1%
Cc1ccc(C)c(OCCC(=O)OCC(=O)Nc2cc(S(=O)(=O)N3CCCCC3)ccc2C)c1	·	·	1%	19%	·	-8%
N#Cc1c(N)nc2c(c1-c1ccc(F)cc1)c(=O)nc1sccn12	·	-15%	1%	-11%	?	14%
SMILES	NS1 function inh	Pf growth 48h	SARS PLpro yeast	HCV inh	Pf growth 96h	AMA1 RON2 block
COc1cccc(-c2cc(C(=O)NC3CCCCC3)no2)c1	2%	89%	-1%	-6%	65%	-4%
CC(C)[n+]1ccn(C2=C([O-])c3ccccc3C(=O)/C2=N\S(=O)(=O)c2ccccc2)c1	3%	6.6µM*	0%	?	?	-13%
COc1ccc(-c2cc(C(=O)N3CCN(C(c4ccccc4)c4ccccc4)CC3)no2)cc1OC	18%	7.4µM*	-7%	?	-7%	-7%
CC1(C)Nc2ccc(O)cc2-c2c1ssc2=S	-11%	?	8%	?	8.3µM*	?
CN(C)S(=O)(=O)c1cccc(-c2cn3ccccc3n2)c1	-14%	18%	8%	12%	10µM*	2%
COc1cccc(N=Nc2ccc3ccccc3c2O)c1	-1%	-74%	2%	-2%	-25%	2.8µM*
COC(=O)Cc1c[nH]c2cccc(OCC(O)CN(Cc3ccc([N+](=O)[O-])cc3)C(C)(C)C)c12 (configuration not stated)	-9%	9.3µM*	-4%	-20%	3.3µM*	?
CC(C)N(C(=O)COC(=O)c1ccccc1C(=O)c1ccc(Cl)c([N+](=O)[O-])c1)C(C)C	·	12%	-1%	?	-6%	-11%
CCCCN1C[C@H](C)[C@@H](CC(=O)NC)C1=O	·	·	·	·	·	0%
COc1ccc(OCc2nnc(SCC(=O)N3C(C)CCCC3C)o2)cc1 (configuration not stated)	-19%	?	-1%	23%	?	-4%
O=C(CN1CCN(C(=O)N2CCOCC2)CC1)Nc1cc(Cl)ccc1Cl	-17%	-9%	-7%	1%	?	-4%
O=C(Nc1ccccc1)O/N=C/c1ccncc1	-5%	6%	0%	16%	?	2%
CCCCC1=CC2=CC(=O)C(C)(OC(=O)CC)C(=O)C2=CN1CCc1ccc(Br)cc1 (configuration not stated)	6%	9.3µM*	3%	-20%	?	-10%
COc1ccc(O)c(C(=O)c2cc(C#N)c(=O)n(-c3c(C)n(C)n(-c4ccccc4)c3=O)c2)c1	9%	?	1%	16%	9.3µM*	-23%
